Calls of active or inactive are those of the source.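 How the source made its calls, unless noted: active means efflux inhibition above 0.42, the validation set average plus 4 SD; inconclusive means no clear call, values can overlap the other calls; inactive means the rest.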

Test [1] in a line: reduced mouse 2C T cell binding to pMHC/ICAM-1 vesicles – MLPCN validation set, flow cytometry, LFA-1/ICAM-1 modulator project, pilot screen (AID 2523;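 active means response below a set limit, under 55% cells CD8-positive and vesicle-bound, and CD8 cells' 90th-percentile brightness under 279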;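 on vesicle binding response: mean PE anti-B7-1 fluorescence of CD8+ cells relative to row control; 100% = QL9-loaded vesicles with DMSO vehicle in the same plate row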). The note with it: 2C mouse CD8+ T cells, at 7 µM, stronger effect = lower value; double positive events: measured here: CD8+/vesicle+ event percentage. (In flow cytometry, cells or beads pass a laser one at a time.)
Test [2] deals with Integrin beta-1 (Homo sapiens) + Integrin alpha-4 (Homo sapiens) (UniProt P13612+P05556). In words: alpha4beta1 integrin LIBS antibody binding reduction – U937 cells, HUTS-21 mAb, flow cytometry, validation set, VLA-4 allosteric modulator project, pilot screen (AID 2674;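 active means inhibition above 50%, about 3 SD of the validation set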;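 further: antibody binding induced by the VLA-4 ligand LDV present at three times its Kd; 0% = LDV ligand with antibody and no compound and 100% = antibody without LDV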). The note with it: HUTS-21 LIBS mAb binding, at 6.7 µM, stronger effect = higher value, binding induced by LDV ligand.
Test [3] in a line: calorie-restriction mimetic ROS inhibitors, yeast – validation compound set, pilot screen (AID 2706;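 active means superoxide response below 65% of plate, a cut near 3 SD across the whole screen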;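 further: yeast exposed to compound for one week at 30 degrees C before staining; 100% = mean of all compound wells on the same plate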). The note with it: S. cerevisiae aging, superoxide DHE fluorescence; at 10 µM, stronger effect = lower value.
Test [4] concerns the target Beta-adrenergic receptor kinase 1 (Homo sapiens) (UniProt P25098). In words: GRK2 binders displacing RNA aptamer, biochemical, validation, human GRK2, bead flow cytometry (AID 488806;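 active means aptamer binding inhibition above 30%, about 3 SD of noise from non-fluorescent compounds; inactive means inhibition at or below 30%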). The note with it: bead-bound GRK2, FAM-aptamer displacement, at 10 µM, stronger effect = higher value.
Test [5] concerns the target Beta-2 adrenergic receptor (Homo sapiens) (UniProt P07550). In words: agonist-induced loss of surface beta2AR – cell-based, FAP fluorogen, flow cytometry, validation set, pilot screen (AID 504459;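 active means percent response above 42, roughly 3 SD of non-fluorescent test compounds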;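 further: agonist-driven loss of surface beta2AR via internalization measured by FAP dye flow cytometry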). The note with it: Am2.2-beta2AR cells, at 10 µM, stronger effect = higher value.
In test [6] the target is AP-2 complex subunit beta (Homo sapiens) (UniProt P63010). In words: beta-arrestin/AP2 interaction blockers – biochemical, validation set, GST-AP2 beads, flow cytometry, pilot screen (AID 504541;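 active means inhibition above 54%, about 3 SD of non-fluorescent compounds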;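 further: AP2 carries R879A mutation and is captured from E. coli lysate; bead-bound FITC arrestin peptide fluorescence measuring arrestin peptide binding to AP2; 0% = DMSO wells and 100% = excess unlabeled arrestin peptide control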). The note with it: FITC arrestin peptide, at 10 µM, stronger effect = higher value, AP2 beta2 appendage fragment, R879A mutant.
A short description of test [7]: cytosolic pH regulators acting via V-ATPase – S. cerevisiae, pHLuorin, HTS validation (AID 504600; in the data active means response above about 15%;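 further: plate controls were DMSO for no effect and reference compound for full effect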). The note with it: V-ATPase proton transport, at 10 µM, stronger effect = higher value.
In test [8] the test system is anti-desmoglein-3 scFv antibody binding to human DSG3. As to the kind of experiment: blockers of pathogenic pemphigus antibody–desmoglein-3 binding – biochemical, validation compound set, bead-based, flow cytometry, pilot screen (AID 588368;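 active means binding below the plate cutoff, the plate median minus 3 SD, with a reading above zero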;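 further: signal is the median channel fluorescence of bead-bound GFP antibody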). The note with it: Protein G beads, DSG3-Fc, scFv-GFP binding, at 10 µM, stronger effect = lower value.
Test [9] is described as follows: Nile Red efflux blockade in pump-expressing yeast – validation compound set, multiplex, phenotypic, pilot screen (AID 588506).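 Further: Nile Red retained in cells so higher fluorescence means more efflux inhibition; 0 = negative control wells and 1 = enniatin B 25 µM full block.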 The note with it: S. cerevisiae pump-expressing triplex, Nile Red efflux flow cytometry; at 10 µM; stronger effect = higher value; the pumps come from Candida albicans.
Test [10] addresses ATP-binding cassette sub-family B member 6 (Homo sapiens) (UniProt Q9NP58). In words: blockers of ABCB6-driven porphyrin uptake – K562-ABCB6 cells, flow cytometry, validation set, pilot screen (AID 588550;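 active means inhibition above the screen-wide mean plus 3 SD, about 51%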;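 further: 0% = DMSO wells and 100% = benzethonium chloride 70 µM positive control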). The note with it: K562-ABCB6 porphyrin accumulation, 1 h, at 10 µM, stronger effect = higher value.
The nature of test [11]: AML differentiation inducers, ER-HoxA9 marrow cells – cell-based, GFP/MAC1 double positive, flow cytometry, validation set, primary screen (AID 588685;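 active means differentiation response of at least 50%, scaled between solvent and reference control, from cells with both markers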;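 further: compound exposure lasts four days before antibody staining and flow analysis; 0% = DMSO wells and 100% = 5 µM fulvestrant positive control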). The note with it: stronger effect = higher value, normalized: vehicle 0, fulvestrant 100.

Integrin beta-1 (Homo sapiens) + Integrin alpha-4 (Homo sapiens), sequence (P05556 whole entry, looked up): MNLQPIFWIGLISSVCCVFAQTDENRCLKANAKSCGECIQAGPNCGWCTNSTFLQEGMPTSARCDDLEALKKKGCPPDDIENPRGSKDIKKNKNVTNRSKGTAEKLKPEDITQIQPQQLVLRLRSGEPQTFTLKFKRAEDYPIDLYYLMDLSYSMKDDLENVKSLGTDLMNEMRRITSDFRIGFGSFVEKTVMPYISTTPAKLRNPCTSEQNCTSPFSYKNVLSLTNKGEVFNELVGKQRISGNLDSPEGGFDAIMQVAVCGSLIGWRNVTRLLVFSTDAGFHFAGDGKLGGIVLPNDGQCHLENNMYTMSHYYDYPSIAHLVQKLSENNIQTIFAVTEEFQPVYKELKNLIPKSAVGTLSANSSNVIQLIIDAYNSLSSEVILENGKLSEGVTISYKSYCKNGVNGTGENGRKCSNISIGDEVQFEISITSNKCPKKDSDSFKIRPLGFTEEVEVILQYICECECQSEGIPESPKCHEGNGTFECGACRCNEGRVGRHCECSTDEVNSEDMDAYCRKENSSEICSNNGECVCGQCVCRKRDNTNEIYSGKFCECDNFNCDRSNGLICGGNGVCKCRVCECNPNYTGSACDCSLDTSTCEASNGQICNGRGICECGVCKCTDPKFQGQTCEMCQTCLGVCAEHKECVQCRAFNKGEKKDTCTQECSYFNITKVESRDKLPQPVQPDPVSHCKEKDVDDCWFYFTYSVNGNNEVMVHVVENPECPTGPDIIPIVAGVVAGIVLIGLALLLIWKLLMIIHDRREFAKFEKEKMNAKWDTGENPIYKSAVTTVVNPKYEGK
Integrin beta-1 (Homo sapiens) + Integrin alpha-4 (Homo sapiens), sequence (P13612 whole entry, looked up): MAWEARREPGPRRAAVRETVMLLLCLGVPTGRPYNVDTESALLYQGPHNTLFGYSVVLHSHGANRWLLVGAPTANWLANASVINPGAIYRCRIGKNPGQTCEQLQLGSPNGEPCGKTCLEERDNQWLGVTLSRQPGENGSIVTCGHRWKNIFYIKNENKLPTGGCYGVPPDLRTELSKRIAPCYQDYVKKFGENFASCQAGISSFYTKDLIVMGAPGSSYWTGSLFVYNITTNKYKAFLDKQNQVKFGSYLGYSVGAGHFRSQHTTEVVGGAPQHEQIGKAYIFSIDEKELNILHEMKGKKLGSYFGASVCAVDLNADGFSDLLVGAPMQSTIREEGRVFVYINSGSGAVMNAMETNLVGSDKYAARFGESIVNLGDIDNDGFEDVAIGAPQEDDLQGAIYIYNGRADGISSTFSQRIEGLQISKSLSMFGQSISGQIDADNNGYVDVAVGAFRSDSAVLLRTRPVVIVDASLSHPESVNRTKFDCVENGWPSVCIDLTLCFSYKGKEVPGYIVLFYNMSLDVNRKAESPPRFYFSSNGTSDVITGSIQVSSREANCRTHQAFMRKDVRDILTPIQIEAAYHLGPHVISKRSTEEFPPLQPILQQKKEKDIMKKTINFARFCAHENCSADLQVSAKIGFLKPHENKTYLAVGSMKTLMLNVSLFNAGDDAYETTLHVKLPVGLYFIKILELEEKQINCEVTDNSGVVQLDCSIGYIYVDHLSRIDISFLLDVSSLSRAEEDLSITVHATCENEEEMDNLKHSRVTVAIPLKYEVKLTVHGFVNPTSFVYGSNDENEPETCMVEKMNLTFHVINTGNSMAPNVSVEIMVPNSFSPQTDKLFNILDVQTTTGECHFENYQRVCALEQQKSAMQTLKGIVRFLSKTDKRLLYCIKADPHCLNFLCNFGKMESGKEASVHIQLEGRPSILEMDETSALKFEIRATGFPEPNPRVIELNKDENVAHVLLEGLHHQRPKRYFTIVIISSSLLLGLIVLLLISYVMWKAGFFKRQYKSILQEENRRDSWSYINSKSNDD
Beta-adrenergic receptor kinase 1 (Homo sapiens), sequence (P25098 whole entry, looked up): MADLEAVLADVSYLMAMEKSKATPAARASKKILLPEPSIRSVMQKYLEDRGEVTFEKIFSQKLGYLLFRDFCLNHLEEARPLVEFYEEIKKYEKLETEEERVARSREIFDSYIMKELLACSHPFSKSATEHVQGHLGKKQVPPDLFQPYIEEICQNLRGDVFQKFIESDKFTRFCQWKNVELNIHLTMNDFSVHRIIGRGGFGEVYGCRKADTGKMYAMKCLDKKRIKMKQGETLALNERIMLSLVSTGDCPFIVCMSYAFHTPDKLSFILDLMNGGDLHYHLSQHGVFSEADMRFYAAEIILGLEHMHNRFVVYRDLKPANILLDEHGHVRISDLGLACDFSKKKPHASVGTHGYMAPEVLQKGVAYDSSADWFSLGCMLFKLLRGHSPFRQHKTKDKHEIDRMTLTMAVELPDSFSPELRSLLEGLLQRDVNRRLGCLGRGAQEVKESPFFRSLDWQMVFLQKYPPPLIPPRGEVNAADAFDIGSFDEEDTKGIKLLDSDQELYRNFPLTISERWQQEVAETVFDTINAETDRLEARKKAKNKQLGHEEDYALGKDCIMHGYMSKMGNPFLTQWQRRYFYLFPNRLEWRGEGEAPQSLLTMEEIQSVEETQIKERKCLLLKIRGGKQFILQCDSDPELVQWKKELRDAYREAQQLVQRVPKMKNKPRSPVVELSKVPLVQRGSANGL
Beta-2 adrenergic receptor (Homo sapiens), sequence (P07550 whole entry, looked up): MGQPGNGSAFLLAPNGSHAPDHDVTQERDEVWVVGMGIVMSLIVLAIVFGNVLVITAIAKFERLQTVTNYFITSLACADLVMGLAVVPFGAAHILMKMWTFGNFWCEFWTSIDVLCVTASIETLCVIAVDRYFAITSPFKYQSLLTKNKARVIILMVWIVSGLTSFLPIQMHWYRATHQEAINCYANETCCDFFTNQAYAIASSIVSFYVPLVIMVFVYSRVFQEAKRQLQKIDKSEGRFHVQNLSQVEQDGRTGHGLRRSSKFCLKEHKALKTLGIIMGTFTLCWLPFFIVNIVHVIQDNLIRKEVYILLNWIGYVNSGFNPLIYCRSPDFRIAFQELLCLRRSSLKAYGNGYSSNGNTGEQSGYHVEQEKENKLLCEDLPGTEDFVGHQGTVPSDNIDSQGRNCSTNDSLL
AP-2 complex subunit beta (Homo sapiens), sequence (P63010 whole entry, looked up, the tested form may be a part, one chain of several): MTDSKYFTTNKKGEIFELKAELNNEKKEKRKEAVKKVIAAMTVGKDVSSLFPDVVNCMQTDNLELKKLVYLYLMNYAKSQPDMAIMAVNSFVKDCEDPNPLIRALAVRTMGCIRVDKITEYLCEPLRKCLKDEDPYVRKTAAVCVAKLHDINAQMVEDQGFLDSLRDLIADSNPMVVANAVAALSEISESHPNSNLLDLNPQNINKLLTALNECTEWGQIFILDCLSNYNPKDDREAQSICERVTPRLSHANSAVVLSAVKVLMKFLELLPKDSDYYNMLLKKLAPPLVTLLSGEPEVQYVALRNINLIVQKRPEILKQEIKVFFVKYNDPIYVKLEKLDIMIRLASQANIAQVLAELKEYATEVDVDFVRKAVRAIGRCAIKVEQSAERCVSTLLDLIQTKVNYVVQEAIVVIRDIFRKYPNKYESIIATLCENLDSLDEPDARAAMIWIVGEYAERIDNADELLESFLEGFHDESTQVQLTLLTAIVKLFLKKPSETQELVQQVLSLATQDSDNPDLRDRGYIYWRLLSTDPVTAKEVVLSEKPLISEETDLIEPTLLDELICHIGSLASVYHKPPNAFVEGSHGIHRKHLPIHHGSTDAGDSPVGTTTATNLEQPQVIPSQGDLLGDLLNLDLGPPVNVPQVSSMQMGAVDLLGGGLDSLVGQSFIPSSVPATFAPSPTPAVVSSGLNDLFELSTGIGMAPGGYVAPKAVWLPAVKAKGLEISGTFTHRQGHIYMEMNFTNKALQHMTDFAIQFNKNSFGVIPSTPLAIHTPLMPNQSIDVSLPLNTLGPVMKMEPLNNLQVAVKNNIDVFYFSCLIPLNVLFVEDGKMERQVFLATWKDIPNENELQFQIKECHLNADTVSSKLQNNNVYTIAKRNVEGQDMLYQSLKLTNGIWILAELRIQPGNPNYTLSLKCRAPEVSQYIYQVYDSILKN
ATP-binding cassette sub-family B member 6 (Homo sapiens), sequence (Q9NP58 whole entry, looked up): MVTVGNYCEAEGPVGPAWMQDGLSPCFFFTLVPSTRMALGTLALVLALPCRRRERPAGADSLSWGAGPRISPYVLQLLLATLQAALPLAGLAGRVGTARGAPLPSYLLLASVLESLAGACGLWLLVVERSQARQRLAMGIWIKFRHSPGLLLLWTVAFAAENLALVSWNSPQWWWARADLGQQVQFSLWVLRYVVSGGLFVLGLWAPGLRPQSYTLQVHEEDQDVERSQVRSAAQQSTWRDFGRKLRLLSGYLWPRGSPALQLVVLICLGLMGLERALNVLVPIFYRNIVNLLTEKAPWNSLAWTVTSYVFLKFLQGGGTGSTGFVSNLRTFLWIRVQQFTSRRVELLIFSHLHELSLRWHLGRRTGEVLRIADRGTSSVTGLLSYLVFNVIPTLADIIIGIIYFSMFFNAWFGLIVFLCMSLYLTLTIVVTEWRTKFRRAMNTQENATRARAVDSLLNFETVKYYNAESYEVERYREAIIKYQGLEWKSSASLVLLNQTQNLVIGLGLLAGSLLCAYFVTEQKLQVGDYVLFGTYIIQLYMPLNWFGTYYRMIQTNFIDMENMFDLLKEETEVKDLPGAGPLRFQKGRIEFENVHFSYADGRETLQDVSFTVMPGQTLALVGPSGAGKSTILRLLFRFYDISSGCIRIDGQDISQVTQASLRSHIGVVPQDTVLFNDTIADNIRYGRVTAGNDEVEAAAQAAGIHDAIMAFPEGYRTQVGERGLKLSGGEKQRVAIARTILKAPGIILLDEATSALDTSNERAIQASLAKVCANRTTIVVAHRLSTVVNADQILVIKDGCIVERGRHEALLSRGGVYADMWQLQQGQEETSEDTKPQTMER

With `NC(=O)N1c2ccccc2C=Cc2ccccc21`, the double positive events in [1] came to 56%. Moreover, in [1], the vesicle binding response is 120% (inactive). Further, the inhibition (as a rule, the drop in the measured response relative to a control, in per cent) is 5.61% (inactive) in [2], 1.72% (inactive) in test [6] and 11% (inactive) in [10]. Further, the superoxide response (% of plate) in test [3] was 112% (inactive). In test [4], the aptamer binding inhibition was 3% (inactive). In addition, the results for the response in [5] and in test [7] were 13.8% (inactive) and -12.4% (inactive), respectively. In [8], the binding (% of control) was 98.5% (inactive). In addition, the efflux inhibition (fraction of control) in test [9] was -0.07 (inactive). For the same molecule, the differentiation response in test [11] was -3.11% (inactive).

`C=CCn1c(SCC(=O)NC2CCCCC2)nc2ccccc2c1=O` came in with a double positive events in test [1] of 57.6%. The vesicle binding response in test [1] was 172% (inactive). Besides, the inhibition in [2] was 4.27% (inactive); in [6], 1.93% (inactive); in [10], -4% (inactive). Besides, the superoxide response (% of plate) in [3] was 114% (inactive). Also, the aptamer binding inhibition in test [4] is 3% (inactive). Further, the response in test [5] was -5.54% (inactive); in [7], 11.4% (inactive). Further, in test [8], the binding (% of control) was 99.2% (inactive). Also, the efflux inhibition (fraction of control) in [9] was 0 (inactive). Further, in test [11], the differentiation response is -17.7% (inactive).

Consider `Cc1ccc(P(=O)(CSC(=N)N)c2ccc(C)cc2)cc1`, for which the double positive events in test [1] turned out to be 60.2%. The vesicle binding response in test [1] is 155% (inactive). The inhibition in test [2] was 4.27% (inactive); in [6] it was 2.42% (inactive); in [10] it was 35% (inactive). For the same molecule, the superoxide response (% of plate) in [3] is 95% (inactive). The aptamer binding inhibition in test [4] is 8% (inactive). Besides, the response in test [5] was 1.61% (inactive); in test [7] it was -0.71% (inactive). The binding (% of control) in test [8] was 104% (inactive). Besides, in test [9], the efflux inhibition (fraction of control) is 0.3 (inactive). Also, the differentiation response in test [11] is 4.2% (inactive).

In test [1], `CC(=O)NCCCC(=O)NC(CCC(=O)OCc1ccccc1)C(=O)OCc1ccccc1` (stereo not drawn) displayed a double positive events of 72.6%. The vesicle binding response in [1] is 425% (inactive). Further, the inhibition in test [2] was 5.03% (inactive); in test [6], -8.67% (inactive); in test [10], 2% (inactive). The superoxide response (% of plate) in test [3] is 86.7% (inactive). Besides, the aptamer binding inhibition in [4] was 1% (inactive). Also, the response in test [5] was 6.65% (inactive); in [7], -0.06% (inactive). Further, the binding (% of control) in [8] was 96.8% (inactive). In addition, in test [9], the efflux inhibition (fraction of control) is 0.4 (inactive). In test [11], the differentiation response was 34.4% (inactive).

Consider `CCN(CC)C(=S)SSC(=S)N(CC)CC`, for which the double positive events in test [1] came out at 59.7%. The vesicle binding response in test [1] is 164% (inactive). For the same molecule, the inhibition in test [2] is 27.8% (inactive); in [6], 3.89% (inactive); in test [10], 4% (inactive). In test [3], the superoxide response (% of plate) is 109% (inactive). Besides, in test [4], the aptamer binding inhibition was 4% (inactive). Moreover, the response in test [5] was 14.2% (inactive); in [7], -29.5% (inactive). Further, the binding (% of control) in [8] was 100% (inactive). Besides, the efflux inhibition (fraction of control) in test [9] was -0.13 (inactive). Also, in [11], the differentiation response is -0.06% (inactive).

For `NS(=O)(=O)c1cc2c(cc1C(F)(F)F)NCNS2(=O)=O`, in [1], the double positive events was found to be 80.6%. Moreover, the vesicle binding response in [1] was 205% (inactive). Moreover, the values for the inhibition in test [2], in test [6] and in [10] were 10.8% (inactive), 1.9% (inactive) and 11% (inactive), respectively. Moreover, in test [3], the superoxide response (% of plate) was 92.9% (inactive). In addition, the aptamer binding inhibition in [4] was 5% (inactive). The figures for the response in [5] and in test [7] were -9.47% (inactive) and 1.35% (inactive), respectively. Moreover, the binding (% of control) in test [8] is 101% (inactive). The efflux inhibition (fraction of control) in [9] was -0.04 (inactive). The differentiation response in test [11] is -3.02% (inactive).

`Cc1ccc(C(=O)NC(=S)NCCCN2CCOCC2)cc1`: the double positive events in [1] was 66.2%. Also, the vesicle binding response in test [1] was 172% (inactive). Besides, the inhibition in [2] is 5.49% (inactive); in test [6], 4.05% (inactive); in test [10], 13% (inactive). Further, in test [3], the superoxide response (% of plate) is 96% (inactive). Moreover, the aptamer binding inhibition in test [4] was 4% (inactive). The response was 1.89% (inactive) in test [5] and 5.81% (inactive) in test [7]. Also, the binding (% of control) in test [8] was 103% (inactive). The efflux inhibition (fraction of control) in test [9] was -0.38 (inactive). Further, the differentiation response in test [11] is -0.82% (inactive).

On to `C=C(CC)C(=O)c1ccc(OCC(=O)O)c(Cl)c1Cl`, for which the double positive events in test [1] was found to be 52.1%. In addition, in test [1], the vesicle binding response was 105% (inactive). Besides, the results for the inhibition in test [2], in test [6] and in [10] were -4.21% (inactive), -9.01% (inactive) and -92% (inactive), respectively. Also, the superoxide response (% of plate) in [3] is 98.5% (inactive). Besides, the aptamer binding inhibition in test [4] is 2% (inactive). Moreover, the response in test [5] is 14.6% (inactive); in [7] it was 1.56% (inactive). The binding (% of control) in test [8] was 108% (inactive). Also, the efflux inhibition (fraction of control) in test [9] is -0.38 (inactive). Moreover, in test [11], the differentiation response was 1.64% (inactive).

Take `CC(C)CC(=O)N(Cc1ccc(F)cc1)C1CCS(=O)(=O)C1` (stereo not drawn): the double positive events in test [1] is 61.8%. For the same molecule, the vesicle binding response in test [1] was 204% (inactive). Also, the inhibition in [2] is 0.25% (inactive); in test [6] it was 1.93% (inactive); in [10], 19% (inactive). Besides, in test [3], the superoxide response (% of plate) is 114% (inactive). Also, in test [4], the aptamer binding inhibition was 2% (inactive). The response in test [5] was 22.9% (inactive); in [7], 3.28% (inactive). In addition, in [8], the binding (% of control) was 102% (inactive). For the same molecule, the efflux inhibition (fraction of control) in test [9] is 0.91 (active). For the same molecule, the differentiation response in test [11] is -8.96% (inactive).

The values above are taken from PubChem BioAssay.
